Bioassay records from PubChem.
KCNH2 WT inh – KCNH2 (human, wildtype) channel inhibition | Q12809 | U2OS, BacMam KCNH2, thallium flux FluxOr; hits give low values | activity change, % at 1.84 µM | 340,000 compounds, 0.37% hits | AID 720551;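 active means maximum activity change below -70%; inconclusive means maximum activity change between -70% and -50%; inactive means maximum activity change above -50%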; further: on the % scale 0 is the no-effect control and ±100 the full control effect
Target sequence (Q12809 whole entry, looked up): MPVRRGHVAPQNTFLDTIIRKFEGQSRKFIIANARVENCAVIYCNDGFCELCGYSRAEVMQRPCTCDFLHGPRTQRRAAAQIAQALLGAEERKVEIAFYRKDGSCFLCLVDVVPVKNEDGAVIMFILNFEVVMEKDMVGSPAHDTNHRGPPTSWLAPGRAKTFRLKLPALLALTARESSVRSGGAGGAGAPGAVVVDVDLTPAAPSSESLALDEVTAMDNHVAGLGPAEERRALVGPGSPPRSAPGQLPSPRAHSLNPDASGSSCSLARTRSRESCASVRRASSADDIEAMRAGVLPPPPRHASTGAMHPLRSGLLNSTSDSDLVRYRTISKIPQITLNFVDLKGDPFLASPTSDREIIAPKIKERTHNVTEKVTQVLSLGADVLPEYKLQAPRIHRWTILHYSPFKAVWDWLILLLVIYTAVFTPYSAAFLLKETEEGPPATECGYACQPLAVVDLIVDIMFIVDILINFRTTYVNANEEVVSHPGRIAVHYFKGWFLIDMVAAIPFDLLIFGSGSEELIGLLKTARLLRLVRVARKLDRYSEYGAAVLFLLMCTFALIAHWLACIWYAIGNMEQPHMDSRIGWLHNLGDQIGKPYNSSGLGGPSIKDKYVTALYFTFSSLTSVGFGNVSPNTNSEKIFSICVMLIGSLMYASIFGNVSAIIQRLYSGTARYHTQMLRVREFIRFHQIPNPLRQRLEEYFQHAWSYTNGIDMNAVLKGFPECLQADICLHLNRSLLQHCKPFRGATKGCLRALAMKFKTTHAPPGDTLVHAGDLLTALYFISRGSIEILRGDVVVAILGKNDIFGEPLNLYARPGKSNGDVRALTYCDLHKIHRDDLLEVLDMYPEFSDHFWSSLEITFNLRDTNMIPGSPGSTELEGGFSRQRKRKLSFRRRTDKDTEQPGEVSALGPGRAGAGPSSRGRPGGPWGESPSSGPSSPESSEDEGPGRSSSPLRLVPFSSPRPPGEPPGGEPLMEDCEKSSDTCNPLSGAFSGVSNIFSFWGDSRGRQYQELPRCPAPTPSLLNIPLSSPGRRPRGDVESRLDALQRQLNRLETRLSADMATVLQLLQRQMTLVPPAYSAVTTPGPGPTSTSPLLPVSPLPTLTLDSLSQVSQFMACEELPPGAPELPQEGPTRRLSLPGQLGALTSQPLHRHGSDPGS
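U2OS cells transduced with wild-type KCNH2 virus are loaded with FluxOr dye for 45 min, and thallium flux is measured in kinetic reads before and after stimulation buffer. Rate constants are normalized to DMSO controls.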
TRPML1 blocker – blocks the human TRPML1 channel | TRPML1-inducible cells, Ca2+ dye fluorescence, FDSS; hits give low values; inhibition of EC80 agonist-evoked calcium signal | activity change, negative = inhibition, % (no concentration beside the values) | 390,000 compounds, 0.02% hits | AID 624415; in the data active means activity change below about -50%; inconclusive means between about -30% and that limit;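 further: stimulus is agonist 54-4 at its EC80 concentration; on the % scale 0 is the no-effect control and ±100 the full control effect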
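Tet-induced TRPML1-DL cells loaded with Ca8 no-wash calcium dye were read kinetically on FDSS. Compound addition was followed by EC80 agonist 54-4 (4 uM final); inhibition was read over 110 s.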
TRPV1 ag – human TRPV1 agonism. TRPV1-expressing cells, Fluo-8 calcium influx, agonist mode. activation, % at 8.33 µM. 320,000 compounds, 0.19% hits; in the data active means activation above about 80%; inconclusive means between about 30% and that limit; further: 0% is about no effect
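Fluo-8 calcium influx in TRPV1-expressing cells, kinetic read (ex 480/em 520 nm). Compound added and read 3 min for agonist activity, followed by capsaicin at EC20 final and 2 min further read for enhancement.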
TRPML1 agonist – human mucolipin-1 channel agonism. Q9GZU1. TRPML1-expressing cells, Ca2+ dye fluorescence, FDSS. activation, % (no concentration beside the values). 410,000 compounds, 0.12% hits. AID 624414; in the data active means activation above about 50%; inconclusive means mostly about 30% to 49%; further: 0% is about no effect
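Tet-induced TRPML1-DL cells, 1,500 per well, cultured overnight, were loaded with a no-wash Ca2+ dye for 45–90 min. Calcium fluorescence was recorded on the FDSS for 110 s after compound addition, before the EC80 agonist (4 uM 54-4) was added.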
KCNH2 3.1 block – blocks the human KCNH2 3.1 channel isoform. U2OS KCNH2 3.1, thallium flux FluxOr; hits give low values. activity change, % (tested at about 1.8 µM). 340,000 compounds, 0.95% hits. AID 720553;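 active means maximum activity change below -70%; inconclusive means maximum activity change from -70% to -50%; inactive means maximum activity change above -50%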;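 further: thallium influx rate constant from kinetic fluorescence after stimulation buffer; on the % scale 0 is the no-effect control and ±100 the full control effect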
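U2OS cells transduced with KCNH2 3.1 mutant virus (1.77 x 10^8 /mL, 4 h), plated overnight at 37 C, loaded 45 min with FluxOr dye plus Red40 quencher. Thallium flux rate constant from kinetic reads after stimulation buffer, normalised to controls.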
TRPV1 PAM – human TRPV1 potentiation. 320,000 compounds, 0.02% hits. TRPV1-expressing cells, Fluo-8 calcium influx, capsaicin EC20 potentiation. potentiation, % at 8.33 µM. AID 540277. Q8NER1; in the data active means potentiation above about 80%; inconclusive means between about 30% and that limit; further: 0% is about no effect
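Fluo-8 calcium influx in TRPV1-expressing cells, kinetic read (ex 480/em 520 nm). Compound added and read 3 min for agonist activity, followed by capsaicin at EC20 final and 2 min further read for enhancement.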
Starred values were filed as active, the others as inactive; ? = inconclusive; nt = no result given. Sampled rows, rich in hits. Any-hit rate of the full collection: about 1.3%.

SMILES	KCNH2 WT inh	TRPML1 blocker	TRPV1 ag	TRPML1 agonist	KCNH2 3.1 block	TRPV1 PAM
CC1CC(C)(C)NCc2ccccc21 (configuration not stated)	14	-1	-3	0	-89*	4
Cc1cc(C)cc(N(CC(=O)Nc2ccc(Br)cc2)S(=O)(=O)c2c(C)[nH]c(=O)[nH]c2=O)c1	-24	16	-5	0	-109*	15
COc1ccc(-c2sc3ccc(N4CCOCC4)cc3c2-c2ccc(OC)c(F)c2)cc1	-13	24	-2	0	-87*	-11
O=C(O)CCc1cccc2ccccc12	nt	nt	nt	0	nt	nt
CCOc1ccc(C(=O)Nc2ccc(NC(=O)c3ccco3)c(Cl)c2)cc1Br	-12	-10	1	2	-81*	8
C(=C\c1ccnc2ccccc12)/c1ccccc1	nt	nt	nt	1	nt	nt
CC(C)c1ccc(/C=C2\SC(=S)N(CCC(=O)NCCCn3ccnc3)C2=O)cc1	-1	0	-5	0	-77*	?
Cc1ccn2c(NCc3ccc4c(c3)OCO4)c(-c3ccc(O)cc3)nc2c1	-12	8	26	0	-75*	-17
COc1ccc(CC2(CO)CCN(Cc3cccc4nccnc34)CC2)cc1	1	-1	3	0	-30	3
C=C1C=C(C(F)F)n2ncc(C(=O)Nc3ccc(N(CC)CC)cc3)c2N1	nt	nt	nt	-1	nt	nt
CCOC(=O)CC1C(=O)NCCN1c1nc2ccc(C)cn2c(=O)c1/C=C1\SC(=S)N(C(C)CC)C1=O (configuration not stated)	nt	nt	139*	nt	nt	-5
Cc1ccc2nc(N(CCCN(C)C)C(=O)CN3C(=O)c4ccccc4C3=O)sc2c1	34	9	8	1	-87*	15
Cc1ccccc1NC(=O)c1c(C)nc(SCC(=O)OCc2ccccc2)c(C#N)c1-c1ccc(F)cc1	1	2	0	2	-114*	11
Clc1ccccc1OCCCCN1CCCCC1	14	12	-3	0	-1	7
CCOc1ccc(NC(=O)CC2C(=O)N(c3ccc(F)cc3)C(=O)N2CCc2sccc2C)cc1 (configuration not stated)	nt	19	nt	0	nt	nt
CN(C)CCCNC(=O)C[C@H]1C[C@H](C(=O)N2CCCCC2)[C@@]2(CCc3ccccc3)c3[nH]c4ccc(Cl)cc4c3CCN2C1=O	-120*	-12	nt	0	-47	nt
O=[N+]([O-])c1ccc(NC2CCN(Cc3ccccc3)CC2)c([N+](=O)[O-])c1	-74*	78	1	0	-96*	-38
COc1ccc(OC)c(S(=O)(=O)Nc2ccccc2SC)c1	11	-3	4	0	-88*	3
Cc1ccc2c(c1)N(C(=O)CCC(=O)NCCCN1CCOCC1)CCO2	-4	-6	0	0	-128*	-7
O=C(NCCN1CCN(c2ccccc2F)CC1)c1cccn2c(=O)c3ccccc3nc12	-14	2	10	1	-79*	-9
O=C(CCN1CCN(CCO)CC1)Nc1ccccc1	7	-13	-3	0	6	1
CCCCC1CCC(C(=O)N2CC(=O)Nc3ccc(C)cc3C2c2ccc(F)cc2)CC1 (configuration not stated)	nt	-3	nt	-1	nt	nt
O=c1[nH]c(SCc2ccccc2)ncc1S(=O)(=O)c1ccccc1	nt	nt	nt	0	nt	nt
CN(C)c1ccc(/C=C/c2cccc3cc4ccccc4nc23)cc1	nt	nt	nt	0	nt	nt
O=[N+]([O-])c1ccc(C(O)CN2CCN(Cc3ccccc3)CC2)cc1 (configuration not stated)	-16	13	-2	1	-70*	-2
SMILES	KCNH2 WT inh	TRPML1 blocker	TRPV1 ag	TRPML1 agonist	KCNH2 3.1 block	TRPV1 PAM
O=C(Nc1ccccc1Cl)N1CCC2(CC1)Oc1ccccc1C(=O)N2Cc1ccc(F)cc1	nt	13	nt	1	nt	nt
COc1ccc(SC[C@H](CC(C)C)N2CCN(CCc3ccccc3)CCC2=O)cc1	-75*	37	3	0	-106*	-17
CN(C(=O)CC(=O)Nc1ccc2nc3n(c(=O)c2c1)CCCCC3)c1ccccc1F	nt	-15	nt	0	nt	nt
CC(C)(C)OC(=O)N1CCC(c2c(C(=O)Nc3ccc4c(c3)OCCO4)cnn2-c2ccccc2)CC1	nt	-23	nt	1	nt	nt
COc1ccccc1CNS(=O)(=O)c1ccc2c(c1)NC(=O)C(C)C(=O)N2 (configuration not stated)	nt	-8	nt	0	nt	nt
O=C(O)CC(c1ccccc1)N1C(=O)c2ccccc2C1=O (configuration not stated)	-1	9	nt	1	-76*	nt
Cc1ccccc1NC(=O)Nc1ccccc1C(=O)NCc1ccccc1	17	-2	-1	1	-21	22
